Test [1] has as its system Wnt5a (protein binding on small-molecule microarray). Put plainly: Wnt5a binders on small-molecule microarray, primary screen, biophysical, 635/667 nm fluorescence (AID 1142).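 Also: fluorescence read at 667 nm with signal to noise per printed feature.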 The following applies: 635 nm fluorescence, higher = more signal.
Test [2] can be described thus: cell viability in Huh7 cells, primary screen, cytotoxicity control for HCV replication inhibitor project, CellTiter-Glo luminescence, basal, 48 h (AID 1143).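 Also: Huh7 hepatoma cells carrying a hepatitis C replication reporter with no stimulus; test concentration not given here.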 The note with it: Huh7 HCV replicon, higher = more signal, called active from +8 up or from −8 down. (Cellular ATP, detected with luciferase, serves as a proxy for viable cell number.)
Test [3] is described as follows: P. aeruginosa biofilm formation inhibitors, primary screen, PAO1 strain, BacTiter-Glo luminescence, LB-PBS (AID 1144). The note with it: 12 h, higher = more signal.
A short description of test [4]: CREB reporter modulators without forskolin, primary screen, cell-based, PC12, CRE-LacZ reporter, unstimulated (AID 1145). The following applies: no forskolin, luminescence, 4.5 h, higher = more signal, called active from +8 up or from −8 down.
Test [5] is described as follows: CREB reporter modulators under forskolin, primary screen, cell-based, PC12, CRE-LacZ reporter, forskolin-stimulated (AID 1146).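 Also: PC12 cells with 6xCRE LacZ reporter stimulated by forskolin 10 µM; beta-galactosidase reporter signal reflecting CREB driven transcription.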 The note with it: luminescence, 4.5 h, higher = more signal, called active from +8 up or from −8 down.
Test [6] concerns the target Streptavidin (Streptomyces avidinii) (UniProt P22629). Put plainly: streptavidin binders on small-molecule microarray, primary screen, artefact control for SMM compound annotation, biophysical, 635/667 nm fluorescence (AID 1147).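 Also: signal reflects streptavidin binding to arrayed compounds as a control protein.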 The following applies: streptavidin binding, higher = more signal.
Test [7] in a line: small-molecule binders of probe aInhba, primary screen, biochemical, small-molecule microarray, 635/667 nm fluorescence (AID 1148).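 Also: score merges 667nm spot fluorescence with signal-to-noise for antibody binding to printed compounds.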 The following applies: higher = more signal.
Test [8] concerns the target Torsin-1A (Homo sapiens) (UniProt O14656). Put plainly: torsin A binders from cell lysate, primary screen, small-molecule microarray, wild-type, 635/667 nm (AID 1149). The following applies: COS7 hTOR1A-WT lysate, 635 nm fluorescence, higher = more signal.
Test [9] shares this target. The test can be described thus: small-molecule binders of mutant TOR1A in lysate, primary screen, cell lysate, small-molecule microarray, COS7 lysate, 635/667 nm fluorescence (AID 1150).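 Also: score pools 667 nm emission and signal to noise measuring lysate protein binding.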 The note with it: COS7 hTOR1A mutant lysate, 635 nm fluorescence, higher = more signal.
For test [10], the system named is Sonic hedgehog protein (Shh). The test can be described thus: small-molecule binders of Shh protein, primary screen, biochemical, small-molecule microarray, 635/667 nm fluorescence (AID 1151).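 Also: Shh protein binding to compounds spotted on small-molecule microarray slides; score combines spot fluorescence intensity with signal-to-noise across triplicate slides.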 The note with it: small-molecule microarray binding, 635 nm fluorescence; higher = more signal.
Test [11] can be described thus: E. coli DRC41 culture turbidity changes, primary screen, E. coli filamentation inducer project, strain DRC41, OD650, 48 h (AID 1152).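 Also: E. coli MC1000 strain DRC41 lacking acrAB efflux pump and sulA.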 The note with it: E. coli DRC41 (acrAB sulA), higher = more signal, called active from +8 up or from −8 down.
Test [12] can be described thus: small-molecule binders of probe aLefty1, primary screen, biochemical, small-molecule microarray, 635/667 nm fluorescence (AID 1153).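 Also: score merges spot fluorescence with signal-to-noise ratio from the scanned slide images.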 The note with it: higher = more signal.
The nature of test [13]: PSAC antagonists in infected red cells, primary screen, cell-based, P. falciparum Indochina, OD700, 1 h (AID 1154). The following applies: P. falciparum Indochina infected RBC osmotic lysis, higher = more signal, called active from +8 up or from −8 down.
Test [14] in a line: PSAC antagonists in infected red cells, primary screen, cell-based, P. falciparum Indochina, OD700, 2 h (AID 1155).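 Also: lysis reports solute entry through the parasite surface anion channel PSAC; channel blockers reduce lysis of infected cells.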 The following applies: P. falciparum Indochina infected erythrocytes, osmotic lysis OD700; higher = more signal, called active from +8 up or from −8 down.
The nature of test [15]: osmotic lysis modulators in infected erythrocytes, primary screen, PSAC antagonist project, cell-based, P. falciparum Indochina, OD700, 3 h (AID 1156). The following applies: higher = more signal, called active from +8 up or from −8 down.
A short description of test [16]: PSAC antagonists in infected red cells, primary screen, cell-based, P. falciparum Indochina, OD700, 18 h (AID 1157). The following applies: P. falciparum Indochina infected erythrocytes, osmotic lysis OD700, 18 h; higher = more signal, called active from +8 up or from −8 down.
Test [17] in a line: modulators of S6 phosphorylation in cells, primary screen, cell-based, A549, cytoblot, luminescence, serum-stimulated (AID 1158).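 Also: serum-stimulated A549 lung adenocarcinoma cells; signal is phosphorylated S6 detected by cytoblot immunostaining with HRP secondary.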 The following applies: A549 phospho-S6 cytoblot, 5 h, higher = more signal.
Test [18] addresses NADPH oxidase 2 (Homo sapiens) (UniProt P04839). Put plainly: NOX2-dependent H2O2 signal modulators, primary screen, NOX inhibitor project, cell-based, HEK293-NOX2, PMA-stimulated, Amplex Red fluorescence (AID 1159). Also: test concentration not given here. The note with it: 45 min, higher = more signal, called active from +8 up or from −8 down.
The target of test [19] is NADPH oxidase 4 (Homo sapiens) (UniProt Q9NPH5). The test can be described thus: NOX4-dependent H2O2 signal modulators, primary screen, NOX inhibitor project, cell-based, HEK293-NOX4, tetracycline-induced, Amplex Red fluorescence (AID 1160). The note with it: 45 min, higher = more signal, called active from +8 up or from −8 down.
NADPH oxidase 4 (Homo sapiens), sequence (Q9NPH5 whole entry, looked up): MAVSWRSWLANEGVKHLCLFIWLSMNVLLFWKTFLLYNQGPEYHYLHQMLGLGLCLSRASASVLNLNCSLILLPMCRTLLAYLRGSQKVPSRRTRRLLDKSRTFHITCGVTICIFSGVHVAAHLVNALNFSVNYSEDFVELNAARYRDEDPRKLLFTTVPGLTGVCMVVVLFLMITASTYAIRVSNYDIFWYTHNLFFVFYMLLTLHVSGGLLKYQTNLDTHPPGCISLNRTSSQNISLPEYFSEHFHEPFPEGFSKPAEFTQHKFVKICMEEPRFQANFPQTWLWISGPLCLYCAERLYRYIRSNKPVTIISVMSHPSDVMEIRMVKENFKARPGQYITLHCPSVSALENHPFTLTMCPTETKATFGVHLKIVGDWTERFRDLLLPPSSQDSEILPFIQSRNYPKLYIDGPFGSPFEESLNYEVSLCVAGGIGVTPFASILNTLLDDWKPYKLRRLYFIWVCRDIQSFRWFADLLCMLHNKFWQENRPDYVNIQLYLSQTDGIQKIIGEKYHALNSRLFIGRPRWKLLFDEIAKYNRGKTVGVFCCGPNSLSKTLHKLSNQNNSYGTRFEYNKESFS
The target in test [20] is NADPH oxidase 5 (Homo sapiens) (UniProt Q96PH1). The test can be described thus: NOX5-dependent H2O2 signal modulators, primary screen, NOX inhibitor project, cell-based, HEK293-NOX5, Amplex Red fluorescence (AID 1161). The following applies: HEK293-NOX5, ionomycin, 45 min, higher = more signal.
NADPH oxidase 5 (Homo sapiens), sequence (Q96PH1 whole entry, looked up): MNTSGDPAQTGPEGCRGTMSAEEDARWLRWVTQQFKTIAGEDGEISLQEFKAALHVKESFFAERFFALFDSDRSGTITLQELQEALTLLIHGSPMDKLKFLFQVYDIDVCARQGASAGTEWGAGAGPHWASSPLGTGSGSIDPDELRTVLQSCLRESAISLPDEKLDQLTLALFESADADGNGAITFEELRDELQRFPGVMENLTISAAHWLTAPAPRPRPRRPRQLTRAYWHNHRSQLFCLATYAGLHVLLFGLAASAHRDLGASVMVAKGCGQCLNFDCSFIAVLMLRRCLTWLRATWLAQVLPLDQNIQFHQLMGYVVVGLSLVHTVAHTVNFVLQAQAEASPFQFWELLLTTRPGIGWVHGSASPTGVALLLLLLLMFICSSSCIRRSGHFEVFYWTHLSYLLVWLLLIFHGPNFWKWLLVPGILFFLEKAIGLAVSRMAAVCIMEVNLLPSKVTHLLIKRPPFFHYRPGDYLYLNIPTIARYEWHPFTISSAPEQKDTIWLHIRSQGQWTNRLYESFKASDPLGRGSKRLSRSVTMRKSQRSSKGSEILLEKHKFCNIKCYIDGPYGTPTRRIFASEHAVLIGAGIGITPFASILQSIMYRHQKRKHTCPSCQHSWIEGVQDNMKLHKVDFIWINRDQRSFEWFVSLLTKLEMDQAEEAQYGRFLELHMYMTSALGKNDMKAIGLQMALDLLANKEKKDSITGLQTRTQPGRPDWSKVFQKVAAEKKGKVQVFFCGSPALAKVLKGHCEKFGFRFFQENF

The structures appear in SMILES notation. Active and inactive are the calls of the source. Unless noted, no rule for the calls is given here.

Streptavidin (Streptomyces avidinii), sequence (P22629 whole entry, looked up): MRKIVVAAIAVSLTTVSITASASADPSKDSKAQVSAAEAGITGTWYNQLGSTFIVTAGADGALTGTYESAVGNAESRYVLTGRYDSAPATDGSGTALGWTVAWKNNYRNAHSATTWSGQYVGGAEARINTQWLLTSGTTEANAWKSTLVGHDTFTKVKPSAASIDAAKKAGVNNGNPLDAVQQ
NADPH oxidase 2 (Homo sapiens), sequence (P04839 whole entry, looked up): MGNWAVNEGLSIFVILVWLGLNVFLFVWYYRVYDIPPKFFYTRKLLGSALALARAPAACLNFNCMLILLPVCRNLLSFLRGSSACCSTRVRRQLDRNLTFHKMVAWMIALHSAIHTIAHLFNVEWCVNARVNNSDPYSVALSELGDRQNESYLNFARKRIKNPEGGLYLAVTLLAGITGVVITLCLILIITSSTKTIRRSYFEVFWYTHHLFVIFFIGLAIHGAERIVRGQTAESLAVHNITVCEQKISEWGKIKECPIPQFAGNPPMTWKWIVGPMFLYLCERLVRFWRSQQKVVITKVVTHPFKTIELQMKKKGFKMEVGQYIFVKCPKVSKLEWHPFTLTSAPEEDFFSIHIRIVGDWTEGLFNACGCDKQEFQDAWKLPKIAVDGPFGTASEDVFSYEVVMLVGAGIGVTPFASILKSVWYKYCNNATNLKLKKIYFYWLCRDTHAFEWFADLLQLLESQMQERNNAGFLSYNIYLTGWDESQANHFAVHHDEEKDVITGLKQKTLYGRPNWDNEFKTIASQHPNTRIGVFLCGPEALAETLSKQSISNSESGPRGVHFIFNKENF
Torsin-1A (Homo sapiens), sequence (O14656 whole entry, looked up): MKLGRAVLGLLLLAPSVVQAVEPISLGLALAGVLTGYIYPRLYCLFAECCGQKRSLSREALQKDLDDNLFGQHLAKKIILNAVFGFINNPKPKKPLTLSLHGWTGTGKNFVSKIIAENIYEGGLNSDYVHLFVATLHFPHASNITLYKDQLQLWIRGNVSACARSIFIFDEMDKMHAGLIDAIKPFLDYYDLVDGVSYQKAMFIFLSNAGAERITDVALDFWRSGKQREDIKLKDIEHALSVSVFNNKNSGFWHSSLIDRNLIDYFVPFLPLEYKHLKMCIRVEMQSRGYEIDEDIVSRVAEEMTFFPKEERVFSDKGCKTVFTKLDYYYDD

For `C=C[C@H](OC)[C@@H](O)c1ccc(OC)c(O)c1`, the composite z-score in test [1] was -0.444; in test [6], -1.56; in test [7] it was -0.29; with Torsin-1A (Homo sapiens) [8], -0.874; with Torsin-1A (Homo sapiens) [9] it was -0.695; in [10] it was -0.734. The same compound gave a composite z-score in [12] of -0.169. Further, the z-score in test [2] was 0.97 (inactive); in [3] it was -1.34 (inactive); in test [4], 0.222 (inactive); in test [5], -0.904 (inactive); in [11], 0.169 (inactive); in test [13], -0.258 (inactive). Besides, the z-score in [14] was 0.352 (inactive); in test [15] it was -0.658 (inactive); in test [16], 0.207 (inactive); in test [17], -0.425; in [18] it was -2.15 (inactive); in test [19], -0.986 (inactive). Also, the z-score in test [20] is -0.556.

In the case of `CC1(C)OB(/C=C\CC(OC(=O)c2ccncc2)c2ccccc2)OC1(C)C` (stereo not given), the composite z-score is 0.496 in test [1]; -0.452 in [6]; -0.383 in test [7]; 0.432 with Torsin-1A (Homo sapiens) [8]; -0.232 with Torsin-1A (Homo sapiens) [9]; -0.476 in test [10]. Further, the composite z-score in test [12] came to 1.24. Moreover, the z-score is -0.635 (inactive) in test [2]; 0.135 (inactive) in [3]; 3.3 (inactive) in test [4]; 0.174 (inactive) in [5]; -0.318 (inactive) in [11]; 0.777 (inactive) in test [13]. The z-score in [14] was -0.854 (inactive); in [15], -0.66 (inactive); in test [16] it was -0.678 (inactive); in [17] it was -0.119; in test [18], -2.45 (inactive); in [19], 0.637 (inactive). The same compound displayed a z-score in [20] of -5.03.

As to `CC(=O)NCCCC[C@@H]1NC(=O)[C@H]2C[C@@H](C(=O)NCCCCCN)[C@@H](c3ccc(O)cc3)N2C1=O`, the composite z-score in test [1] is 0.0662; in test [6], 0.947; in test [7] it was -0.0658; in the test with Torsin-1A (Homo sapiens) [8] it was 0.274; with Torsin-1A (Homo sapiens) [9], 0.568; in test [10], 1.01. Moreover, the composite z-score in test [12] was 0.302. The z-score in test [2] is 0.0104 (inactive); in [3] it was 0.447 (inactive); in [4] it was -0.0038 (inactive); in test [5], 0.126 (inactive); in test [11] it was -0.556 (inactive); in test [13], 0.537 (inactive). In addition, the z-score is 0.33 (inactive) in test [14]; 0.0814 (inactive) in test [15]; 0.302 (inactive) in test [16]; -0.413 in test [17]; 0.178 (inactive) in test [18]; -1.24 (inactive) in test [19]. For the same compound, the z-score in test [20] was 1.01.

Consider `COC(=O)C(CC#Cc1ccc2c(c1)[C@]1(C(=O)N2)[C@H](C(N)=O)[C@H]2C(=O)O[C@H](c3ccccc3)[C@H](c3ccccc3)N2[C@@H]1c1ccccc1OCCO)C(=O)OC`, for which the composite z-score in test [1] was 0.151; in [6] it was -0.0001; in test [7] it was -0.152; with Torsin-1A (Homo sapiens) [8] it was 0.544; with Torsin-1A (Homo sapiens) [9], 1.48; in [10], 1.07. This compound also had a composite z-score in test [12] of 0.0622. For the same compound, the z-score in test [2] is -6.25 (inactive); in test [3], -0.451 (inactive); in test [4], 0.362 (inactive); in test [5], -0.955 (inactive); in [11], 0.879 (inactive); in test [13] it was 14.2 (active). Also, the z-score was 3.83 (inactive) in test [14]; 1.02 (inactive) in [15]; 1.47 (inactive) in test [16]; -0.127 in [17]; 1.9 (inactive) in [18]; 0.723 (inactive) in test [19]. In test [20], this compound had a z-score of 0.904.

With `COC(=O)C(CC#Cc1ccc2c(c1)[C@]1(C(=O)N2)[C@H](C(=O)N2CCN(c3ncccn3)CC2)[C@H]2C(=O)O[C@H](c3ccccc3)[C@H](c3ccccc3)N2[C@@H]1c1ccc(O)cc1)C(=O)OC`, the composite z-score turned out to be 0.923 in test [1]; 2.27 in test [6]; 1.39 in test [7]; 0.662 with Torsin-1A (Homo sapiens) [8]; 1.12 in the test with Torsin-1A (Homo sapiens) [9]; 1.04 in test [10]. Besides, in test [12], the composite z-score was determined as 1.93. Further, the z-score in [2] was -3.7 (inactive); in test [3] it was -0.58 (inactive); in [4], -0.0515 (inactive); in [5], 0.0989 (inactive); in [11] it was -0.442 (inactive); in [13] it was 1.85 (inactive). For the same compound, the z-score in test [14] is 0.89 (inactive); in test [15], 0.804 (inactive); in [16], 0.0729 (inactive); in [17], -0.339; in test [18], 1.52 (inactive); in [19], -0.566 (inactive). Further, the z-score in [20] is 0.665.

Source of the values: PubChem BioAssay.
